PubChem BioAssay (Tox21)
“And” between values parts separate entries of the source, which are not always exact repeats. Equal entries are not always repeated. Records with an inconclusive call do not appear. A call without a number means that no potency is given here. A number with no mark means an inactive call. The source made the active and inactive calls. Calls follow the shape of the dose curve; as a rule, active = well fitted curve in the direction sought with a large enough effect in the repeat runs; inconclusive = weak or mixed curves; inactive = no such curve, though single readings can be large; an effect the other way counts as inactive or inconclusive.

assay: qHTS RealTime-Glo MT Cell Viability Assay in HepG2 cells - 8 hour (AID 1224873); conditions: RealTime-Glo luminescence; series mostly up to 76.8 µM; also: nearly all actives have a fitted effect of over 55% in size
How it was run: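 HepG2 cells (600/well) mixed with RealTime-Glo MT reagent, settled 5 h at 37 C/5% CO2 before compound addition. Nonlytic NanoLuc luminescence from viable-cell prosubstrate reduction read repeatedly during 40 h treatment at 37 C.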
Potency is read from the fitted curve at half-maximal effect.

SMILES | Potency | viability change, negative = cytotoxic
Brc1c2ccccc2cc2ccccc12 | inactive | 
C[C@H](CCC(=O)O)[C@H]1CC[C@H]2[C@@H]3CC[C@@H]4C[C@H](O)CC[C@]4(C)[C@H]3C[C@H](O)[C@]12C | inactive | 
COC(=O)C1=C(C)NC(COC(N)=O)=C(C(=O)OC(C)C)C1c1cccc(Cl)c1Cl (stereo unspecified) | 23.9 µM (active) | 
CCCCOC(=O)CCCCCCCC(=O)OCCCC | inactive | 
CCN(CC)c1ccc(C(=C2C=CC(=[N+](CC)CC)C=C2)c2cc(S(=O)(=O)O)ccc2S(=O)(=O)[O-])cc1 | inactive | 
CCCCCCCCCCCCCCCCCCOS(=O)(=O)O | inactive | 
CCC(C)(C)CC | inactive | 
CCOC(=O)NCCOc1ccc(Oc2ccccc2)cc1 | inactive | 
O=[N+]([O-])c1ccc(NCCO)c(OCCO)c1 | inactive | 
CN1CCN(C(c2ccccc2)c2ccccc2)CC1 | inactive | 
O=C(O)c1nc(Cl)c(Cl)c(Cl)c1Cl | inactive | 
O=C(O)C1(C(=O)O)CCC1.[NH2-].[NH2-].[Pt+2] | inactive | 
CCCCCCCCCCCCCCOS(=O)(=O)O | inactive | 
CCN(CC)CCOC(=O)C(Cc1cccc2ccccc12)CC1CCCO1 (stereo unspecified) | inactive | 
CCCNCC(O)COc1ccccc1C(=O)CCc1ccccc1 (stereo unspecified) | inactive | 
O=C1C(O)=C(O)C(=O)C(O)=C1O | inactive | 

SMILES | Potency | viability change, negative = cytotoxic
C/C(=C(\CCOP(=O)(O)O)SC(=O)c1ccccc1)N(C=O)Cc1cnc(C)nc1N |  | 2.94% [at 6.97 µM]
CC(=O)c1ccc2c(c1)N(CCCN(C)C)c1ccccc1S2 | inactive | 
CNCCCN1c2ccccc2CCc2ccccc21 | inactive | 
C/C=C(/C(=C/C)c1ccc(OC(C)=O)cc1)c1ccc(OC(C)=O)cc1 | inactive | 
NCC(=O)CCC(=O)O | inactive | 
CCCCCCCC#N | inactive | 
CCCCCCCCCCCCN1CCCCCC1=O | inactive | 
O=C(Nc1ccccc1)c1ccccc1O | inactive | 
CCC(C)O (stereo unspecified) | inactive | 
O=[N+]([O-])c1cccc(S(=O)(=O)O)c1 | inactive | 
CN(C)CCN(Cc1ccccc1)c1ccccn1 | inactive | 
CCNc1cc(O)ccc1C | inactive | 
C#CCN(C)CCCOc1ccc(Cl)cc1Cl | inactive | 
Nc1cc(C(=O)O)c(O)c(S(=O)(=O)O)c1 | inactive | 
C=C1C(=C/C=C2\CCC[C@]3(C)[C@@H]([C@H](C)/C=C/[C@@H](O)C4CC4)CC[C@@H]23)C[C@@H](O)C[C@@H]1O | inactive | 

assay: qHTS RealTime-Glo MT Cell Viability Assay in HEK293 cells - 40 hour (AID 1224874); conditions: RealTime-Glo luminescence; max response: stronger effect = lower value; also: nearly all actives have a fitted effect of over 50% in size
How it was run: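 600 HEK293 cells per well, dispensed already mixed with RealTime-Glo MT reagents. Compound dosing came 5 h later. The same wells were read for luminescence at 0, 8, 16, 24, 32 and 40 h of exposure at 37 C.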

SMILES | max response | Potency
Brc1c2ccccc2cc2ccccc12 | -17.1% | 
C[C@H](CCC(=O)O)[C@H]1CC[C@H]2[C@@H]3CC[C@@H]4C[C@H](O)CC[C@]4(C)[C@H]3C[C@H](O)[C@]12C | -23.1% | 
COC(=O)C1=C(C)NC(COC(N)=O)=C(C(=O)OC(C)C)C1c1cccc(Cl)c1Cl (stereo unspecified) |  | 26.8 µM (active)
CCCCOC(=O)CCCCCCCC(=O)OCCCC | 2.76% | 
CCN(CC)c1ccc(C(=C2C=CC(=[N+](CC)CC)C=C2)c2cc(S(=O)(=O)O)ccc2S(=O)(=O)[O-])cc1 | 0.738% | 
C#C[C@]1(O)CC[C@H]2[C@@H]3CCc4cc(OC5CCCC5)ccc4[C@H]3CC[C@@]21C |  | 23.9 µM (active)
CCC(C)(C)CC | -9.85% | 
CCOC(=O)NCCOc1ccc(Oc2ccccc2)cc1 |  | 21.9 µM (active)
O=[N+]([O-])c1ccc(NCCO)c(OCCO)c1 | -13.3% | 
CN1CCN(C(c2ccccc2)c2ccccc2)CC1 | -1.32% | 
O=C(O)C1(C(=O)O)CCC1.[NH2-].[NH2-].[Pt+2] | -1.65% | 
CCCCCCCCCCCCCCOS(=O)(=O)O | -13.8% | 
CCCNCC(O)COc1ccccc1C(=O)CCc1ccccc1 (stereo unspecified) |  | 2.39 µM (active)
O=C1C(O)=C(O)C(=O)C(O)=C1O | -9.06% | 
C/C(=C(\CCOP(=O)(O)O)SC(=O)c1ccccc1)N(C=O)Cc1cnc(C)nc1N | 6.16% | 
C=CC(=O)OCCOCCOCCOCCOC(=O)C=C |  | 31.1 µM (active) and 19.3 µM (active)
O=C(Cl)c1cc(C(=O)Cl)cc(C(=O)Cl)c1 |  | 49 µM (active)
NCC(=O)CCC(=O)O | 7.89% | 
CCCCCCCC#N | -4.16% | 
CCC(C)O (stereo unspecified) | 7.73% | 
O=[N+]([O-])c1cccc(S(=O)(=O)O)c1 |  | 17.6 µM (active)
CN(C)CCN(Cc1ccccc1)c1ccccn1 | -27.7% | 
CCNc1cc(O)ccc1C | 7.99% | 
C#CCN(C)CCCOc1ccc(Cl)cc1Cl | -21.6% | 
Nc1cc(C(=O)O)c(O)c(S(=O)(=O)O)c1 | 9.59% | 
C=C1C(=C/C=C2\CCC[C@]3(C)[C@@H]([C@H](C)/C=C/[C@@H](O)C4CC4)CC[C@@H]23)C[C@@H](O)C[C@@H]1O |  | 8.49 µM (active)

assay: A CellTox Green Cytotoxicity Assay to monitor cytotoxicity in HEK293 cells - 24 hour (AID 1224875); conditions: CellTox Green fluorescence; series mostly up to 76.8 µM; also: nearly all actives have a fitted effect of over 45% in size
How it was run: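 Dead-cell fluorescence measured kinetically: asymmetric cyanine dye, HEK293, 600 cells/well, 5 h settle, 23 nL cpd/DMSO, 37 C, reads 0–40 h every 8 h.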

SMILES | Potency
COC(=O)C1=C(C)NC(COC(N)=O)=C(C(=O)OC(C)C)C1c1cccc(Cl)c1Cl (stereo unspecified) | inactive
CCCCOC(=O)CCCCCCCC(=O)OCCCC | inactive
CCN(CC)c1ccc(C(=C2C=CC(=[N+](CC)CC)C=C2)c2cc(S(=O)(=O)O)ccc2S(=O)(=O)[O-])cc1 | inactive
CCC(C)(C)CC | inactive
CCOC(=O)NCCOc1ccc(Oc2ccccc2)cc1 | inactive
O[C@@H](COc1cccc2ncccc12)CN1CCN(C2c3ccccc3[C@@H]3[C@H](c4ccccc42)C3(F)F)CC1 (stereo partly specified) | inactive
O=[N+]([O-])c1ccc(NCCO)c(OCCO)c1 | inactive
CN1CCN(C(c2ccccc2)c2ccccc2)CC1 | inactive
O=C(O)c1nc(Cl)c(Cl)c(Cl)c1Cl | inactive
O=C(O)C1(C(=O)O)CCC1.[NH2-].[NH2-].[Pt+2] | inactive
CCCNCC(O)COc1ccccc1C(=O)CCc1ccccc1 (stereo unspecified) | inactive
O=C1C(O)=C(O)C(=O)C(O)=C1O | inactive
C=CC(=O)OCCOCCOCCOCCOC(=O)C=C | inactive
CC(=O)c1ccc2c(c1)N(CCCN(C)C)c1ccccc1S2 | inactive
CNCCCN1c2ccccc2CCc2ccccc21 | inactive
C/C=C(/C(=C/C)c1ccc(OC(C)=O)cc1)c1ccc(OC(C)=O)cc1 | inactive
NCC(=O)CCC(=O)O | inactive
CCCCCCCC#N | inactive
CCCCCCCCCCCCN1CCCCCC1=O | inactive
O=[N+]([O-])c1cccc(S(=O)(=O)O)c1 | inactive
CN(C)CCN(Cc1ccccc1)c1ccccn1 | inactive
CCNc1cc(O)ccc1C | 38.5 µM (active)
C#CCN(C)CCCOc1ccc(Cl)cc1Cl | inactive
Nc1cc(C(=O)O)c(O)c(S(=O)(=O)O)c1 | inactive
